Source: PubChem BioAssay AID588689 (Southern Research Specialized Biocontainment Screening …, 2011)
The whole screen tested about 340,000 compounds, of which about 1,000 (0.29%) were called active. No stated cut-off is given here; in the data, inconclusive means inhibition above about 29% without an active follow-up result; inactive means below that. The list is a sample of the results. Potency and affinity values are given separately.

Molecular target: Genome polyprotein (Dengue virus type 2 (strain 16681-PDK53)) (UniProt P29991)
Sequence (P29991 whole entry, looked up): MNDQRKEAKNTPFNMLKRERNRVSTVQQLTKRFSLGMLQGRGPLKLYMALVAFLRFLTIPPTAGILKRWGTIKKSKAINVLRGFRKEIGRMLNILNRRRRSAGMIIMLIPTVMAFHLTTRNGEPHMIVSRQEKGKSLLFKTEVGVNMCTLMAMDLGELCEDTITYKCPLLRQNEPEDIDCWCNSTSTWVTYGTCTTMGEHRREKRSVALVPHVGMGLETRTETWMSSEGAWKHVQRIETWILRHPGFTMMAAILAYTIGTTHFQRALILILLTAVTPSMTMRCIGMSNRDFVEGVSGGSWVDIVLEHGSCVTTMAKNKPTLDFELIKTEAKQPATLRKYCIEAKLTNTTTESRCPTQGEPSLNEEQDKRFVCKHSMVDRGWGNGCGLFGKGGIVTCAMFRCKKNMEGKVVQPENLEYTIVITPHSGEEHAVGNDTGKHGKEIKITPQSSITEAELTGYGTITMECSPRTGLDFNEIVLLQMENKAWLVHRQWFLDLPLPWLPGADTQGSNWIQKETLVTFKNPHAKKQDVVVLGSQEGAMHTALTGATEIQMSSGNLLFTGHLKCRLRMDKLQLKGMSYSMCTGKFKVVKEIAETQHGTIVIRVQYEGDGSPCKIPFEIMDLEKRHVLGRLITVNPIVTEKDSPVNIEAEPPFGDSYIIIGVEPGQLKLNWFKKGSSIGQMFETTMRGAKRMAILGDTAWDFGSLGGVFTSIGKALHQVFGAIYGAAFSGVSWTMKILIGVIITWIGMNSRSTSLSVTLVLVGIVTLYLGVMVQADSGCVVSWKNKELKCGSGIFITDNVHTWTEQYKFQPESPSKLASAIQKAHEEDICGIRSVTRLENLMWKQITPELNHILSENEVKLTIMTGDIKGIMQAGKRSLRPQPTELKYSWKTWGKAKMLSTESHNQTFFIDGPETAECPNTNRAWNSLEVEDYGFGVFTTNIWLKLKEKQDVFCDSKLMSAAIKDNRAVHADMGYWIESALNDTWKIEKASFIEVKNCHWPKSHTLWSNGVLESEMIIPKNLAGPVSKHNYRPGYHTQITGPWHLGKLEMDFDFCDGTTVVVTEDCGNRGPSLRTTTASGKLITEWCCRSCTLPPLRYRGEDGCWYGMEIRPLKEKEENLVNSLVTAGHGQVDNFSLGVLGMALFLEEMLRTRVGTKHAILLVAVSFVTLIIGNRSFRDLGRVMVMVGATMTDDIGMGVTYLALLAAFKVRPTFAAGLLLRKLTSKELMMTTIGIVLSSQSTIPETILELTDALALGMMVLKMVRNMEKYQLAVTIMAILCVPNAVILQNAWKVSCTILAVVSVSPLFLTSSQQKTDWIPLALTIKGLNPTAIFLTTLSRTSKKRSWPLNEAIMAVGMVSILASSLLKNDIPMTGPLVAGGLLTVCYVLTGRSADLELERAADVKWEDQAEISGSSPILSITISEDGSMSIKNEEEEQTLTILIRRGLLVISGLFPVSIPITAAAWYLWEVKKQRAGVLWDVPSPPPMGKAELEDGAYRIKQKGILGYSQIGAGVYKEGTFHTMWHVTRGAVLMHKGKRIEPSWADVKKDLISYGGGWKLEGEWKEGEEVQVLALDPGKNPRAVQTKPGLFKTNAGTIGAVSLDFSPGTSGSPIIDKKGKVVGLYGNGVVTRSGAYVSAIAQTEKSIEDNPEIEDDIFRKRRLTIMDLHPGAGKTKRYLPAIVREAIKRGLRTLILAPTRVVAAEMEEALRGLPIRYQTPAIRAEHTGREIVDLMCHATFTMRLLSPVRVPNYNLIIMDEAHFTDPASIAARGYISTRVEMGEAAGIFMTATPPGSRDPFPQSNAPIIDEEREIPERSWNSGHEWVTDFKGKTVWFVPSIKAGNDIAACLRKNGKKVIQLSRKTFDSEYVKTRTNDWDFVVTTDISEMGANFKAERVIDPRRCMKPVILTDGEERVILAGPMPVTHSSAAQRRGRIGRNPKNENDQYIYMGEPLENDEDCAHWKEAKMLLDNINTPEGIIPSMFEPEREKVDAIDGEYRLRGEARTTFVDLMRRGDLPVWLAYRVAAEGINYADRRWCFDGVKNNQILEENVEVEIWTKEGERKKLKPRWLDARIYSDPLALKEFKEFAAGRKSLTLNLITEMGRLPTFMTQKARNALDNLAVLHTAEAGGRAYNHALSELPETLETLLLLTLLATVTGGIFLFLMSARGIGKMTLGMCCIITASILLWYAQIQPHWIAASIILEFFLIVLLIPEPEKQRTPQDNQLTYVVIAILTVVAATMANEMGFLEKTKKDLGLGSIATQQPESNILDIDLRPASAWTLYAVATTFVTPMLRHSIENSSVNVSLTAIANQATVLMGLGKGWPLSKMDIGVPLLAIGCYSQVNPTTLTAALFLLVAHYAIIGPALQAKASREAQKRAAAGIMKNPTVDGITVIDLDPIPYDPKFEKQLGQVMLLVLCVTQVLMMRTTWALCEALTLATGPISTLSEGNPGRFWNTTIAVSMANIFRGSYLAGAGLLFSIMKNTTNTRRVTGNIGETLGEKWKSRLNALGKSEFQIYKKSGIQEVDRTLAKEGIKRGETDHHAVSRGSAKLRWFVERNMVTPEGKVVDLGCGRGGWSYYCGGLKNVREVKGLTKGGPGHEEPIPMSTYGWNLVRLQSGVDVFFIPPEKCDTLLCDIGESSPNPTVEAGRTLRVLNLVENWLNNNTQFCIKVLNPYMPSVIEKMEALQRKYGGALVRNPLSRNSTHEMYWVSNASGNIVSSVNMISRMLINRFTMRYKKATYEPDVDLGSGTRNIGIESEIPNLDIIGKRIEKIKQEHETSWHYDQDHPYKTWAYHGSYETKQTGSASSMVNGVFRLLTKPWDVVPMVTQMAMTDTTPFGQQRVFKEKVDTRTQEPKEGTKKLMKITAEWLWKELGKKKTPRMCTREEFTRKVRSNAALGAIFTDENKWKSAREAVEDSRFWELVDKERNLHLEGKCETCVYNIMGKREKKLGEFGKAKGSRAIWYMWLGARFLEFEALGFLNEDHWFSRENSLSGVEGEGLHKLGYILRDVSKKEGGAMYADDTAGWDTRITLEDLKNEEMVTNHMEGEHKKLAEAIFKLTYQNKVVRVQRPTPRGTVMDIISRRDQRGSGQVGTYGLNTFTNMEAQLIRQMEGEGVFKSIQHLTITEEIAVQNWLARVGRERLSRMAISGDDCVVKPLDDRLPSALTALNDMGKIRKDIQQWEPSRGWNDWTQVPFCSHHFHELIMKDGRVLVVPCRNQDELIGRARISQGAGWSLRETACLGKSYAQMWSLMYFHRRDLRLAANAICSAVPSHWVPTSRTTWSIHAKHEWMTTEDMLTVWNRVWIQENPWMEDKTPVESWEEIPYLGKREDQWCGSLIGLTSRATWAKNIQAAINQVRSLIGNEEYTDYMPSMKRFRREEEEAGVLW
Experiment: flavivirus cap methylation enzyme inhibition – biochemical, confirmation dose response, primary screen (AID 588689)
Settings: Dengue-2 NS5 methyltransferase capping enzyme assay, at 25 µM, stronger effect = higher value

SMILES | inhibition | inhibition (measured here: pilot screen replicate inhibition) [%]
COCCCN(Cc1ccco1)C(=O)CSc1nc2ncccc2[nH]1 | -4.52% (inactive) | –
Cc1oc(-c2ccccc2Cl)nc1CS(=O)CC(=O)NCCCN1CC(C)CC(C)C1 (stereo not given) | 2.33% (inactive) | –
COc1cccc(/C=C2\Oc3cc(OCC(=O)N4CCC[C@H]4C(=O)O)ccc3C2=O)c1 | 2.17% (inactive) | –
COc1ccc(/C=C2\Oc3cc(OCC(=O)N4CC(O)C[C@H]4C(=O)O)ccc3C2=O)cc1OC (stereo not given in full) | -10.1% (inactive) | –
CC(=O)CCS(=O)(=O)c1ccc(Oc2ccc(S(=O)(=O)CCC(C)=O)cc2)cc1 | 3.83% (inactive) | –
O=C(O)c1cccc(Nc2nc3ccccc3nc2NS(=O)(=O)c2ccccc2)c1 | 19.8% (inactive) | –
Cc1cccc(S(=O)(=O)Nc2nc3ccccc3nc2Nc2cccc(C(=O)O)c2)c1 | 27.7% (inactive) | –
O=C(O)c1cccc(Nc2nc3ccccc3nc2NS(=O)(=O)c2ccc(F)cc2)c1 | 8.81% (inactive) | –
O=C(O)c1ccc(Nc2nc3ccccc3nc2NS(=O)(=O)c2cccs2)cc1 | 19.7% (inactive) | –
CC(=O)Nc1ccc(S(=O)(=O)Nc2nc3ccccc3nc2Nc2ccccc2)cc1 | -18.8% (inactive) | –
COc1cccc(Nc2nc3ccccc3nc2NS(=O)(=O)c2cccs2)c1 | 16.4% (inactive) | 3.81
CCc1ccc(/C=C2\SC(=S)N(CCCC(=O)N(CCO)c3ccccc3)C2=O)cc1 | 2.75% (inactive) | –
Cc1ccc(-c2nc3ccccc3[nH]2)cc1NC(=O)c1sc2cc(Cl)ccc2c1Cl | -3.63% (inactive) | –
CCC(C)C(NC(=O)c1ccccc1NC(=O)c1ccccc1)C(=O)O (stereo not given) | -1.16% (inactive) | –
O=C(NNC(=O)c1ccccc1-n1cccc1)c1cccc(Cl)c1 | -3.46% (inactive) | –
CCCC(C)NNC(=O)c1cc2ccccc2[nH]1 (stereo not given) | 0% (inactive) | –
COc1ccc(Cl)cc1Nc1nc(-c2sc(NC(=O)C(C)(C)C)nc2C)cs1 | -12% (inactive) | –
Cc1ccc(-c2cccc(C3CC=CC4C3C(=O)N(Cc3ccccc3)C4c3cc(C)ccc3F)c2)cc1 (stereo not given) | -5.46% (inactive) | –
COc1cc(S(=O)(=O)Nc2cccc(C)c2)ccc1NC(=O)c1ccncc1 | -1.47% (inactive) | –
N#CC1=C(N)C2=CCCC[C@H]2[C@H](c2cccc(F)c2)C1(C#N)C#N | -4.34% (inactive) | –
COc1ccc(C=NNc2ccc(S(=O)(=O)Nc3ccccc3C(=O)O)cc2[N+](=O)[O-])c(OC)c1 | 17% (inactive) | –
O=C(O)c1ccccc1NS(=O)(=O)c1ccc(NN=Cc2ccccc2F)c([N+](=O)[O-])c1 | 9.54% (inactive) | –
COc1cc(C=NNc2ccc(S(=O)(=O)Nc3ccccc3C(=O)O)cc2[N+](=O)[O-])ccc1O | 17.4% (inactive) | –
CC(=O)Nc1ccc(C=NNc2ccc(S(=O)(=O)Nc3ccccc3C(=O)O)cc2[N+](=O)[O-])cc1 | 12.4% (inactive) | –
